Only some compounds are listed: those with a hit (about 1.5% of all), similar ones and a draw of the others.
CRFBP-R2 agonist: agonists of human CRF-binding protein/CRF-R2 receptor complex. HEK293 CRF-R2/CRF-BP, calcium dye fluorescence (FLIPR); percent of saturating CRF peptide response. activation, % at 13.2 µM. 350,000 compounds, 0.46% hits. AID 588473;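 active means activation of at least 50%, plus an integration ratio under a set limit after plate pattern correction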;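 further: plate controls were neutral control wells without compound for no effect and CRF at EC100 for full effect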
IDE inh: inhibits human insulin-degrading enzyme in HEK cells; P14735; FAbetaB cleavage, fluorescence polarization; inhibition, % at 5.59 µM; 320,000 compounds, 0.41% hits;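 active means percent inhibition above the average of all tested compounds plus 3 SD, set per screening campaign, cut at about 16% in these data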;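 further: IDE supplied by intact live HEK cells; FP after avidin binding of uncleaved biotin substrate so inhibition keeps polarization high; 0% = DMSO wells and 100% = 60 µM reference IDE inhibitor Ii1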
CRFBP-R2 block: antagonists of CRF-binding protein/CRF-R2 receptor complex; HEK293 CRF-R2/CRF-BP, CRF-induced calcium fluorescence; inhibition, % at 11.8 µM; 350,000 compounds, 0.59% hits; AID 588475;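 active means inhibition of the ligand-induced calcium signal above about 50% at the single tested concentration, limit read from the data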
IDE cell activ: IDE (human) activation, cell-based; P14735; HEK cells, FAbeta-B cleavage, fluorescence polarization; 0% vehicle, 100% cell-free pure enzyme wells; activation, % at 5.96 µM; 340,000 compounds, 0.073% hits; AID 493087;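 active means activation above the mean of all tested compounds plus 3 SD, set per screening campaign, cut at about 17% in these data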
RTF Ca sens inh: cardiac RTF calcium desensitization; P19429+P45379; IANBD-labeled cardiac RTF, Ca2+ fluorescence; inhibition, % at 7.15 µM; 340,000 compounds, 0.12% hits;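 active means inhibition above the mean inhibition of all tested compounds plus 3 SD, cut at about 17% in these data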;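 further: assay run at fixed EC70 calcium of 1.6 mM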
cardiac RTF act: increases calcium sensitivity of human cardiac regulated thin filaments | IANBD-labeled TnC RTF fluorescence at EC20 calcium; 0% EC20 calcium, 100% full calcium | 340,000 compounds, 0.24% hits | activation, % at 7.2 µM;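 active means activation above the mean over all tested compounds plus 3 SD, cut at about 30% in these data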;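 further: rise in fluorescence read as greater calcium sensitivity of cardiac thin filaments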
* = called active by the depositor; . = not tested or not shown.

SMILES | CRFBP-R2 agonist | IDE inh | CRFBP-R2 block | IDE cell activ | RTF Ca sens inh | cardiac RTF act
CCOc1ccc(S(=O)(=O)N2CCCCC2)cc1NC(=O)Cc1cccc(C(F)(F)F)c1 | 0.8 | 3.9 | -4.4 | 1.8 | 0.9 | -4.3
CC(=O)NC1=NC(=O)/C(=C/c2cn(C(C)=O)nc2-c2ccccc2)S1 | -1.2 | 19.6* | -20.4 | -4.4 | -0.8 | -0.7
CC(Sc1nnnn1-c1ccccc1)C(=O)Nc1ccccc1-c1ccccc1 (centres undefined) | -0.2 | -1.2 | 54.5* | 0.8 | 2.7 | 3.0
COc1cc(C2C(C(=O)c3ccco3)=C(O)C(=O)N2c2cc(C)on2)cc(Br)c1O (centres undefined) | 0.9 | 10.9 | 79.6* | 1.6 | -7.5 | 7.6
Cc1ccc(Nc2nc(CSc3nnc(-c4cccnc4)n3-c3ccccc3C)cs2)cc1 | -4.9 | 4.9 | -24.4 | -10.9 | 0.0 | 6.7
COc1ccc(-c2nn(-c3ccccc3)cc2/C=C(\C#N)S(=O)(=O)c2ccccc2)cc1OC | 12.3 | 2.9 | 66.2* | 2.8 | 3.9 | -2.4
CC(Sc1n[nH]c(=O)n1Cc1ccccc1)C(=O)NCC1CCCO1 (centres undefined) | -0.5 | . | -0.8 | 0.9 | -6.0 | 3.0
S=C(NCc1ccc(Cl)c(Cl)c1)Nc1ccc2c(c1)OCO2 | -0.2 | 2.0 | 69.2* | 0.3 | -41.0 | -2.3
COc1cc(NC(=S)NCCC(c2ccccc2)c2ccccc2)c(OC)cc1Cl | 1.6 | 1.2 | 64.7* | 4.3 | -12.8 | 9.2
CCOC(=O)C(Cc1ccccc1)NC(=O)CCc1nnc2ccc(N3CCCC3)nn12 (centres undefined) | -0.4 | 2.9 | 57.7* | 5.2 | -3.1 | 3.0
O=[N+]([O-])/C=C\c1ccc(N2CCCC2)c(F)c1 | 105.7* | . | -88.7 | -32.8 | -7.0 | 5.4
CCN(CC)c1nc2ccccc2nc1C(C#N)C(=O)NCCc1ccccc1 (centres undefined) | 4.0 | -4.8 | -29.0 | 1.4 | -26.9 | 65.5*
OCC1(CCc2ccccc2)CCCN(CCCc2ccccc2)C1 (centres undefined) | -1.1 | -0.1 | -2.6 | 3.1 | -1.0 | -5.7
CCC(CC)NC(=O)CC(c1ccccc1)c1ccccc1 | -10.9 | 4.5 | 71.3* | 2.8 | -4.0 | 5.1
COc1ccc(S(=O)(=O)/N=C2/C=CC(=O)C(C)=C2C)cc1 | -1.1 | -1.3 | -17.0 | -5.4 | -8.1 | 2.4
C=CCOc1ccc(C2C(C(=O)c3ccco3)=C(O)C(=O)N2c2nnc(C)s2)cc1 (centres undefined) | 6.8 | 0.8 | 83.3* | -4.6 | -7.0 | 3.7
CC(Sc1nc(N)cc(N)n1)C(=O)NCCC1=CCCCC1 (centres undefined) | -1.1 | -1.3 | 1.1 | 1.7 | -4.0 | 2.8
Cc1ccccc1Cn1c(=O)sc2ccccc2c1=O | -5.4 | -0.5 | 56.3* | -4.8 | -0.3 | 3.8
COc1ccc(CN2CCN(C(=O)c3ccc(-c4ccccc4)cc3)CC2)c(OC)c1OC | 1.5 | -4.8 | -2.1 | 6.9 | -10.7 | 1.5
CCN(CC)Cc1c(O)ccc2c1O/C(=C\C=C\c1ccccc1)C2=O | 41.4 | 6.3 | -25.1 | -2.5 | -164.9 | 112.8*
NS(=O)(=O)c1ccc(CCNS(=O)(=O)c2ccc(Cl)s2)cc1 | 0.7 | -1.9 | -10.0 | 3.4 | -4.5 | 1.4
N#Cc1ccc(C(=O)OCC(=O)N2CCOCC2)cc1 | -0.5 | 1.1 | 5.3 | 2.8 | 6.2 | -7.5
Cc1ccc(OCCNC(=O)CCNS(=O)(=O)c2ccc3ccccc3c2)cc1 | -0.7 | 6.8 | 1.5 | 1.2 | -1.2 | -0.6
CCN(CC)CCCOc1nc(C)nc2c1oc1ccccc12 | -1.3 | . | 23.1 | 0.3 | 35.6* | -2.3
Cc1cccc(NC(=O)c2cc(S(=O)(=O)c3ccccc3)ccc2Cl)c1 | 0.6 | 1.3 | 62.0* | 5.8 | -1.4 | 3.2
Cc1ccc(S(=O)(=O)ON2C(=O)c3ccccc3C2=O)c(C)c1 | 1.7 | 3.8 | 63.1* | -0.6 | -5.1 | 0.9
CCOc1cc(/C=N/NC(=O)c2ccccc2-n2cccc2)ccc1O | -1.8 | 0.1 | 12.7 | -4.7 | 0.4 | 0.7
O=C1NC(=S)S/C1=C\c1coc2ccc(O)cc2c1=O | -1.5 | 4.8 | 96.4* | -4.2 | -8.9 | 3.2
COc1ccc(CCC(C)N(C)Cc2ccccc2)cc1 (centres undefined) | 3.1 | 4.2 | 4.3 | 2.5 | 6.7 | -4.6

From PubChem BioAssay
